Reference: PubChem BioAssay (NCI)
This is part of a sample that, as a whole, favours compounds with a hit. Of some 83,000 tested, about 20% had one in any assay.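 In brief: 96-well plates, 48 h treatment, single concentration, percent growth endpoint.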 A number with no mark means an inactive call. Active and inactive are the calls of the source. How the source made its calls: active means growth percent below 10; inactive means the rest.

What follows are compounds tested on HCT-116 colon (assay: NCI-60 one-dose screen, 48 h (100 = growth as untreated, 0 = no growth, -100 = all killed)). Conditions: 10 µM unless noted.
In the case of CC1(C)CC[C@]2(C(=O)O)CC[C@]3(C)C(=CCC4[C@@]5(C)C[C@@H](O)[C@@H]6OC(c7cccc(Br)c7)OC[C@@]6(C)C5CC[C@]43C)C2C1 (stereo not given in full), the growth is reported as 10.8%. Work on CCOC(=O)/C=C/c1cccc2c1C(=O)NC(C)(c1cc3cc(Br)ccc3oc1=O)N2 (stereo not given) yielded a growth of 32.2%. COc1cc(OC)c2c3nc4cc(C)c(C)cc4nc3n(CCN(C)C)c2c1 was tested, and the growth was 39.5%. COc1ccc(N2N=C(c3ccc4c(c3)OCO4)CC2c2cccc(NC(=O)CCCNS(=O)(=O)c3ccc(F)cc3)c2)cc1 (stereo not given) was tested, and the growth was 49.9%. Cc1ccc(NC(=O)CN2CCN(c3ncnc4c3cnn4-c3ccccc3)CC2)cc1 gave a growth of 76.3%. With CN(C)CCn1c2ccccc2c2nc3cc4ccccc4cc3nc21 the growth was -61.4% (active). Cc1ccc(C2CC(c3ccc(S(=O)(=O)NCCNc4nc(Nc5ccc(F)cc5)nc(N(C)C)n4)cc3)=Nc3c(N)nc(N)nc3N2)cc1 (stereo not given) was tested, and the growth was 27.2%. In the case of O=c1onc(-c2cc3ccccc3nc2Cl)n1-c1cccc2ccccc12, the growth is reported as 40.2%. CCCS(=O)(=O)N1CCCC(C(=O)Nc2nc3ccc(NC(=O)c4ccc(F)c(OC)c4F)cc3s2)C1 (stereo not given) showed a growth of 31.1%. CN(C)c1nc(NCCNS(=O)(=O)c2ccc(C(=O)/C=C/c3ccc(F)cc3)cc2)nc(Nc2ccc(F)cc2)n1 was tested, and the growth was -86.8% (active). In the case of O=C(CCN1C(=O)/C(=C/c2ccc(F)cc2)SC1=S)N1CCOCC1, the growth is reported as 55.5%. Work on O=c1[nH]c2ccccc2cc1CSc1nccc(-c2ccc3ccccc3c2)n1 yielded a growth of 41.7%. Work on CC(=O)Nc1ccc(-n2cnc3ccc(-c4ccc(O)cc4)cc32)cc1 yielded a growth of 20.2%. In the case of CC(C)Sc1nc(NCCc2c[nH]c3ccccc23)c(C#N)c(-c2ccc(F)cc2)n1, the growth is reported as 3.83% (active). In the case of CC(=O)c1c(N)c(C#N)cn1-c1ccc(Cl)cc1Cl, the growth is reported as 99.1%. Compound C#CCOc1ccc(/C=N/Nc2nc(-c3ccc(Cl)cc3)cs2)cc1OC has a growth of 48.1%. For C/C(=N\N=C1/C(=O)Nc2ccc(Cl)cc21)c1ccc2c(c1)Nc1ccccc1S2, the growth was -43% (active). CC12CC[C@@H]3[C@]4(C)COC(c5c(F)cccc5F)O[C@@H]4CC[C@@]3(C)[C@@H]1CC(C1=CCOC1=O)O2 (stereo not given in full) gave a growth of 49.1%. Work on NC(=S)Nc1cccc(NC(N)=S)c1 yielded a growth of 107%. With Cc1ccc([C@H]2C(C(=O)c3ccc(Cl)cc3)C3(N[C@@H]2c2ccccc2)C(=O)Nc2ccc(Br)cc23)cc1 (stereo not given in full) the growth was 30.7%. Compound CC(=O)OC[C@@]1(C)C2CC[C@]3(C)C(CC=C4C5CC(C)(C)CC[C@]5(C(=O)Nc5cccc(C)c5)CC[C@]43C)[C@@]2(C)C[C@@H](OC(C)=O)[C@@H]1OC(C)=O (stereo not given in full) has a growth of 21.8%. CCCSc1nc(NCCc2c[nH]c3ccccc23)c(C#N)c(-c2ccc(F)cc2)n1 showed a growth of 22.6%. In the case of Clc1ccc(-c2ccc(OCCCN3CCN(c4ccncc4)CC3)cc2)cc1, the growth is reported as -28.8% (active). For COc1ccc(C2(SCCNCc3cc(N(C)C)ccn3)c3ccccc3C=Cc3ccccc32)cc1, the growth was 3.35% (active). For COc1ccc(C2=NN(C(C)=O)C(c3ccc(OCc4ccc(Cl)cc4)c(OC)c3)C2)cc1OC (stereo not given), the growth was 35.3%. With CCN(CC)c1ccc(/C=N/Nc2nc(-c3ccc(C)cc3)cs2)c(O)c1 the growth was 72.9%. With COc1ccc2[nH]cc(-c3nnc(N)nc3-c3cn(C)c4ncc(Br)cc34)c2c1 the growth was 79.6%. For N/C(=N\c1nc2ccccc2s1)NC(=O)Nc1ccc(Cl)cc1Cl, the growth was -79.6% (active). In the case of O=C(COc1ccc(NC(=O)Nc2ccc(Cl)c(Cl)c2)cc1)N=Nc1c(O)[nH]c2ccc(Cl)cc12, the growth is reported as -53.5% (active). For CC(=O)Nc1ccc(-n2cnc3cc(-c4ccc(O)cc4)ccc32)cc1C(F)(F)F, the growth was 31%. In the case of COc1ccc2c(c1)C(=N/N=C(\C)c1ccc(OC)c(S(N)(=O)=O)c1)C(=O)N2, the growth is reported as 88.6%. For Cc1ccc2c(c1)nc(-c1ccccc1)n2CC(=O)N=Nc1c(O)[nH]c2ccc(Br)cc12, the growth was -91.7% (active). C=CC(=O)Nc1ccc(C)c(Oc2ccc(Cl)cc2)c1 showed a growth of 52.1%. COc1cc2oc(-c3cccc(C(=O)Nc4cccc([N+](=O)[O-])c4)c3)cc(=O)c2c(OC)c1OC was tested, and the growth was 25.2%. In the case of COc1ccc2oc3c4[nH]c5ccccc5c4c4c(c3c2c1)C(=O)N(C(=O)OC(C)(C)C)C4=O, the growth is reported as 1.65% (active).
